Drawing on PubChem BioAssay, this text covers remaining activity for 40 compounds.

Values without a mark were called inactive. No rule for the calls is given here.

The subject of this experiment is Aerobactin synthetase IucA (Klebsiella pneumoniae, hypervirulent). Nature of the experiment: biochemical IucA inhibition screen of LOPAC library by absorbance (AID 1346212).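 Also: 100% = no compound wells and 0% = no enzyme wells.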 To be noted: IucA enzyme assay, absorbance (OD) readout; hits give low values;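 tested at 8 µM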.
A word on the remaining activity: it is the signal under treatment as a percentage of the control signal. For the compound `CCN(CC)CCCCCCCCOC(=O)c1cc(OC)c(OC)c(OC)c1`, the remaining activity was 100%.
The result for `Brc1ccc([C@H]2CN3CCSC3=N2)cc1` reads 105%; that for `Cc1ccccc1/C=C/C1=NCCN1`, 120%.
Next, `NC(N)=NC(N)=Nc1cccc(Cl)c1`: 102%; `Nc1ccc(N2C(=O)c3ccccc3C2=O)c(Cl)c1`: 105%; `COc1ccccc1N1CCN(CCN(C(=O)c2ccc(F)cc2)c2ccccn2)CC1`: 117%.
The result for `CN1[C@@H]2CC[C@H]1CC(OC(=O)C(CO)c1ccccc1)C2` (stereo not given in full) reads 95%; that for `CC[C@H](CO)Nc1nc(NCc2ccccc2)c2ncn(C(C)C)c2n1`, 123%.
For `Cc1cccc(C2CN(C)CCc3c2cc(O)c(O)c3Cl)c1` (stereo not given), the remaining activity was 105%.
Take `OCCN1CCN(CCCN2c3ccccc3C=Cc3ccccc32)CC1`: the remaining activity was 117%.
Next, `CCN1CCC[C@H]1CNC(=O)c1c(O)c(Cl)cc(Cl)c1OC`: 98.9%; `Cc1nc(N=Nc2cc([N+](=O)[O-])ccc2Cl)c(COP(=O)(O)O)c(C=O)c1O`: 117%.
For the compound `CC(C)C(=O)c1c(C(C)C)nn2ccccc12`, the remaining activity is 125%.
As to `C#CCn1c(=O)c2c(ncn2C)n(C)c1=O`, the remaining activity is 109%.
The result for `CC(/C=C/c1cccc(Oc2ccc(F)cc2)c1)N(O)C(N)=O` (stereo not given) reads 99.1%.
The result for `OC(CN1CCN(c2cccc(Cl)c2)CC1)C(c1ccccc1)c1ccccc1` (stereo not given) reads 114%; that for `C#Cc1ccc2c(c1)C(=O)N(C)Cc1c(C(=O)OCCCc3nc(C(=O)O)c4n3-c3ccc(C#C)cc3C(=O)N(C)C4)ncn1-2`, 97.1%; that for `COc1cc2ncnc(Nc3cccc(Cl)c3)c2cc1OC`, 106%.
The result for `CCCn1c(=O)c2[nH]c(-c3ccc(OCC(=O)Nc4ccc(C#N)cc4)cc3)nc2n(CCC)c1=O` reads 109%.
As for `COc1cc2c(CCNC(C)=O)c[nH]c2cc1Cl`, the remaining activity is 115%.
Next, `COc1ccc([C@@H]2Sc3ccccc3N(CCN(C)C)C(=O)[C@@H]2OC(C)=O)cc1`: 109%.
The result for `O=C(c1cc(O)c(O)c([N+](=O)[O-])c1)c1ccccc1F` reads 104%; that for `N[C@@H](CCCC(=O)O)C(=O)O`, 110%; that for `Cc1nc2c([nH]1)c(=O)n(C)c(=O)n2Cc1ccco1`, 99.1%.
Next, `COc1cc2c(CCNC(C)=O)c[nH]c2cc1O`: 92.2%; `N[C@@H](CC(=O)O)C(=O)O`: 111%.
With `CN(C)c1nc(N)c(C(=O)N=C(N)N)nc1Cl`, the remaining activity was 119%.
Turning to `NC(Cc1cccc(-c2ccccc2CP(=O)(O)O)c1)C(=O)O` (stereo not given), the remaining activity was 103%.
With `Nc1ccn([C@@H]2O[C@H](CO)[C@@H](O)[C@@H]2O)c(=O)n1`, the remaining activity is 119%.
Next, `O=[N+]([O-])c1ccc(CSc2ncnc3c2ncn3[C@@H]2O[C@H](CO)[C@@H](O)[C@H]2O)cc1`: 126%.
`Nc1nc(N)c2nc(CNc3ccc(C(=O)N[C@@H](CCC(=O)O)C(=O)O)cc3)cnc2n1`: the remaining activity is 112%.
The result for `Clc1ccc(Cn2c(CN3CCCC3)nc3ccccc32)cc1` reads 115%; that for `Nc1nc2c(nc(Br)n2C2OC3COP(=O)(O)O[C@@H]3C2O)c(=O)[nH]1` (stereo not given in full), 111%.
Next, `C1CCC(N=C(NC23CC4CC(CC(C4)C2)C3)N2CCOCC2)CC1`: 122%; `CC(C)C[C@H](NP(=O)(O)O[C@@H]1O[C@@H](C)[C@H](O)[C@@H](O)[C@H]1O)C(=O)N[C@@H](Cc1c[nH]c2ccccc12)C(=O)O`: 89.8%; `CCc1c(C)[nH]c2c1C(=O)C(CN1CCOCC1)CC2` (stereo not given): 121%.
The result for `CC(C)NC[C@H](O)COc1cccc2ccccc12` reads 92.7%; that for `COc1cc2nc(N3CCN(C(=O)C4COc5ccccc5O4)CC3)nc(N)c2cc1OC` (stereo not given), 92.2%; that for `Nc1nc2c(ncn2COC(CO)CO)c(=O)[nH]1`, 111%.
For `CNC(=O)c1cc2c(cn1)[nH]c1ccccc12`, the remaining activity is 97.3%.
